Whole data set: some 2,900 compounds, median “NF-kB SEAP reporter activity, fold change vs agonist alone” near 0.99, cut for the highest 2% near 2.6. This is one part of a sample in which the highest values are shown more often than they occur.
Key:
[1] = system: RAW-Dual; assay: NF-kB SEAP reporter activity, fold change vs agonist alone; higher = enhanced NF-kB activity
Method in brief: (§1)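 After 50 nL of library stock was delivered by pin tool to RAW-Dual macrophages (50,000 cells/well, DMEM, 384-well plates), a PRR agonist was added 1 h later and the plates were kept at 37 °C, 5% CO2. Twenty hours later, IRF was read from supernatant by QuantiLuc luminescence and NF-κB by QuantiBlue absorbance at 620 nm. Reporter activity is stated as fold change over agonist-alone wells. Wells with IncuCyte confluency under 70% of agonist controls in both mask sets were counted as cytotoxic.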

[2] = system: RAW-Dual; assay: NF-kB SEAP reporter activity, fold change vs agonist alone; cytotoxicity flag (confluency mask): not cytotoxic; higher = enhanced NF-kB activity
Method in brief: as §1

[3] = system: RAW-Dual; assay: NF-kB SEAP reporter activity, fold change vs agonist alone; cytotoxicity flag (confluency mask): cytotoxic (confluency <70% of control); higher = enhanced NF-kB activity
Method in brief: as §1

[4] = library stock concentration (final ~1000-fold dilution): 10 mM, cytotoxicity flag (confluency mask): not cytotoxic, agonist: Imiquimod (TLR7) […]
[5] = library stock concentration (final ~1000-fold dilution): 10 mM, cytotoxicity flag (confluency mask): not cytotoxic, agonist: MPLA (TLR4) […]
[6] = agonist: ODN 1826 (TLR9) 0.5 ug/mL
[7] = agonist: Pam2CSK4 (TLR2/6) 0.1 ug/mL
[8] = agonist: Pam3CSK4 (TLR2/1) 0.1 ug/mL
[9] = library stock concentration (final ~1000-fold dilution): 10 mM, cytotoxicity flag (confluency mask): cytotoxic (confluency <70% of control), agonist: Imiquimod (TLR7) […]
[10] = library stock concentration (final ~1000-fold dilution): 10 mM, cytotoxicity flag (confluency mask): cytotoxic (confluency <70% of control), agonist: MPLA (TLR4) […]
[11] = library stock concentration (final ~1000-fold dilution): 2 mM, cytotoxicity flag (confluency mask): not cytotoxic, agonist: Imiquimod (TLR7) […]
[12] = library stock concentration (final ~1000-fold dilution): 2 mM, cytotoxicity flag (confluency mask): not cytotoxic, agonist: MPLA (TLR4) […]

O=c1[nH]c(=S)[nH]c2nc(-c3ccccc3)c(-c3ccccc3)nc12
NF-kB SEAP reporter activity [1, 4]: 0.796 | NF-kB SEAP reporter activity [1, 5]: 0.977

O=c1[nH]c(=S)[nH]c2nc(-c3ccccc3)c(-c3ccccc3)nc12 (library stock concentration (final ~1000-fold dilution): 10 mM)
NF-kB SEAP reporter activity ([2]; agonist: LPS (TLR4) 0.1 ug/mL): 0.947 | NF-kB SEAP reporter activity [2, 6]: 0.854 | NF-kB SEAP reporter activity [2, 7]: 0.938 | NF-kB SEAP reporter activity [2, 8]: 0.926

Br.CCCc1cc(-c2nc(-c3ccc(C)cc3)cs2)ccn1 (library stock concentration (final ~1000-fold dilution): 10 mM)
NF-kB SEAP reporter activity ([3]; agonist: LPS (TLR4) 0.1 ug/mL): 1.54 | NF-kB SEAP reporter activity [3, 6]: 1.04 | NF-kB SEAP reporter activity [3, 7]: 1.07 | NF-kB SEAP reporter activity [3, 8]: 0.895

Br.CCCc1cc(-c2nc(-c3ccc(C)cc3)cs2)ccn1
NF-kB SEAP reporter activity [1, 9]: 1.1 | NF-kB SEAP reporter activity [1, 10]: 1.37

Cc1cccc(CN2CCN(C(c3ccccc3)c3ccc(Cl)cc3)CC2)c1.Cl.Cl (centres undefined)
NF-kB SEAP reporter activity [1, 11]: 0.843 | NF-kB SEAP reporter activity [1, 12]: 1.15

Cc1cccc(CN2CCN(C(c3ccccc3)c3ccc(Cl)cc3)CC2)c1.Cl.Cl (centres undefined) (library stock concentration (final ~1000-fold dilution): 2 mM)
NF-kB SEAP reporter activity ([2]; agonist: LPS (TLR4) 0.1 ug/mL): 1.51 | NF-kB SEAP reporter activity [2, 6]: 0.87 | NF-kB SEAP reporter activity [2, 7]: 0.931 | NF-kB SEAP reporter activity [2, 8]: 0.984

Brc1ccc(C2CN3CCSC3=N2)cc1.O=C(O)C(=O)O (centres undefined) (library stock concentration (final ~1000-fold dilution): 10 mM)
NF-kB SEAP reporter activity ([2]; agonist: LPS (TLR4) 0.1 ug/mL): 1.48 | NF-kB SEAP reporter activity [2, 6]: 0.888 | NF-kB SEAP reporter activity [2, 7]: 0.956 | NF-kB SEAP reporter activity [2, 8]: 1.01

Brc1ccc(C2CN3CCSC3=N2)cc1.O=C(O)C(=O)O (centres undefined)
NF-kB SEAP reporter activity [1, 4]: 0.948 | NF-kB SEAP reporter activity [1, 5]: 1.01

CC(=N)NCc1cccc(CN)c1.Cl.Cl
NF-kB SEAP reporter activity [1, 4]: 1.08 | NF-kB SEAP reporter activity [1, 5]: 1.03

CC(=N)NCc1cccc(CN)c1.Cl.Cl (library stock concentration (final ~1000-fold dilution): 10 mM)
NF-kB SEAP reporter activity ([2]; agonist: LPS (TLR4) 0.1 ug/mL): 0.956 | NF-kB SEAP reporter activity [2, 6]: 1.03 | NF-kB SEAP reporter activity [2, 7]: 1.02 | NF-kB SEAP reporter activity [2, 8]: 0.859

CNC1CCC(c2ccc(Cl)c(Cl)c2)c2ccccc21.Cl (centres undefined)
NF-kB SEAP reporter activity [1, 9]: 1.64 | NF-kB SEAP reporter activity [1, 10]: 1.56

CNC1CCC(c2ccc(Cl)c(Cl)c2)c2ccccc21.Cl (centres undefined) (library stock concentration (final ~1000-fold dilution): 10 mM)
NF-kB SEAP reporter activity ([3]; agonist: LPS (TLR4) 0.1 ug/mL): 0.879 | NF-kB SEAP reporter activity [3, 6]: 0.405 | NF-kB SEAP reporter activity [3, 7]: 0.42 | NF-kB SEAP reporter activity [3, 8]: 0.484

CC(C)(C)c1ccc(Cn2nc(-c3ccc(Cl)cc3)cc2C(=O)NO)cc1 (library stock concentration (final ~1000-fold dilution): 10 mM)
NF-kB SEAP reporter activity ([2]; agonist: LPS (TLR4) 0.1 ug/mL): 1.32 | NF-kB SEAP reporter activity [2, 6]: 1.24 | NF-kB SEAP reporter activity [2, 7]: 0.824 | NF-kB SEAP reporter activity [2, 8]: 0.964

CC(C)(C)c1ccc(Cn2nc(-c3ccc(Cl)cc3)cc2C(=O)NO)cc1
NF-kB SEAP reporter activity [1, 4]: 1.47 | NF-kB SEAP reporter activity [1, 5]: 1.5

COC1/C=C/OC2(C)Oc3c(C)c(O)c4c(O)c(c(/C=N/N5CCN(C)CC5)c(O)c4c3C2=O)NC(=O)/C(C)=C/C=C/C(C)C(O)C(C)C(O)C(C)C(OC(C)=O)C1C (centres undefined) (library stock concentration (final ~1000-fold dilution): 10 mM)
NF-kB SEAP reporter activity ([2]; agonist: LPS (TLR4) 0.1 ug/mL): 0.987 | NF-kB SEAP reporter activity [2, 6]: 0.979 | NF-kB SEAP reporter activity [2, 7]: 0.906 | NF-kB SEAP reporter activity [2, 8]: 0.892

COC1/C=C/OC2(C)Oc3c(C)c(O)c4c(O)c(c(/C=N/N5CCN(C)CC5)c(O)c4c3C2=O)NC(=O)/C(C)=C/C=C/C(C)C(O)C(C)C(O)C(C)C(OC(C)=O)C1C (centres undefined)
NF-kB SEAP reporter activity [1, 4]: 0.886 | NF-kB SEAP reporter activity [1, 5]: 0.877

O=C(O)c1ccc(CSc2nc(-c3ccccc3)cc(N3CCN(c4ccccc4Cl)CC3)n2)cc1 (library stock concentration (final ~1000-fold dilution): 10 mM)
NF-kB SEAP reporter activity ([2]; agonist: LPS (TLR4) 0.1 ug/mL): 0.736 | NF-kB SEAP reporter activity [2, 6]: 0.584 | NF-kB SEAP reporter activity [2, 7]: 0.248 | NF-kB SEAP reporter activity [2, 8]: 0.392

O=C(O)c1ccc(CSc2nc(-c3ccccc3)cc(N3CCN(c4ccccc4Cl)CC3)n2)cc1
NF-kB SEAP reporter activity [1, 4]: 0.515 | NF-kB SEAP reporter activity [1, 5]: 0.868

CC(C)CC(NC(=O)CNC(=O)c1cc(Cl)ccc1Cl)B1OC(=O)CC(CC(=O)O)(C(=O)O)O1 (centres undefined)
NF-kB SEAP reporter activity [1, 4]: 0.956 | NF-kB SEAP reporter activity [1, 5]: 0.913

CC(C)CC(NC(=O)CNC(=O)c1cc(Cl)ccc1Cl)B1OC(=O)CC(CC(=O)O)(C(=O)O)O1 (centres undefined) (library stock concentration (final ~1000-fold dilution): 10 mM)
NF-kB SEAP reporter activity ([2]; agonist: LPS (TLR4) 0.1 ug/mL): 0.585 | NF-kB SEAP reporter activity [2, 6]: 0.938 | NF-kB SEAP reporter activity [2, 7]: 0.905 | NF-kB SEAP reporter activity [2, 8]: 0.999

O=c1cc(N2CCOCC2)oc2c(-c3cccc4c3sc3ccccc34)cccc12 (library stock concentration (final ~1000-fold dilution): 2 mM)
NF-kB SEAP reporter activity ([2]; agonist: LPS (TLR4) 0.1 ug/mL): 5.39 | NF-kB SEAP reporter activity [2, 6]: 1.43 | NF-kB SEAP reporter activity [2, 7]: 1.05 | NF-kB SEAP reporter activity [2, 8]: 2.43

O=c1cc(N2CCOCC2)oc2c1ccc1ccccc12
NF-kB SEAP reporter activity [1, 11]: 1.04 | NF-kB SEAP reporter activity [1, 12]: 0.989

O=c1nc(N2CCOCC2)oc2c(-c3cccc4c3sc3ccccc34)cccc12 (library stock concentration (final ~1000-fold dilution): 10 mM)
NF-kB SEAP reporter activity ([2]; agonist: LPS (TLR4) 0.1 ug/mL): 3.45 | NF-kB SEAP reporter activity [2, 6]: 1.08 | NF-kB SEAP reporter activity [2, 7]: 0.718 | NF-kB SEAP reporter activity [2, 8]: 1.38

O=c1cc(N2CCOCC2)oc2c(-c3ccccc3)cccc12 (library stock concentration (final ~1000-fold dilution): 10 mM)
NF-kB SEAP reporter activity ([3]; agonist: LPS (TLR4) 0.1 ug/mL): 1.81 | NF-kB SEAP reporter activity [3, 6]: 1.34 | NF-kB SEAP reporter activity [3, 7]: 0.984 | NF-kB SEAP reporter activity [3, 8]: 1.19
